Results taken from article PMC7862700, “An all-to-all approach to the identification of sequence-specific readers for epigenetic DNA modifications on cytosine”.

Columns and labels:
Test in all cases: DAPPL (digital affinity profiling via proximity ligation, sequencing); 10 mM Tris-HCl pH 7.5, 50 mM NaCl, 1 mM DTT, 4% glycerol, room temperature, 30 min; GST-TFs on glutathione beads, 16-mer random dsDNA library, 0.1% formaldehyde crosslink after washing; high values mean tight binding
Settings in all cases: protein: recombinant; tags: N-terminal GST; dsDNA, one strand shown
ERF = biological target: T1, ERF (Homo sapiens, UniProt P50548 1-548)
T1 sequence: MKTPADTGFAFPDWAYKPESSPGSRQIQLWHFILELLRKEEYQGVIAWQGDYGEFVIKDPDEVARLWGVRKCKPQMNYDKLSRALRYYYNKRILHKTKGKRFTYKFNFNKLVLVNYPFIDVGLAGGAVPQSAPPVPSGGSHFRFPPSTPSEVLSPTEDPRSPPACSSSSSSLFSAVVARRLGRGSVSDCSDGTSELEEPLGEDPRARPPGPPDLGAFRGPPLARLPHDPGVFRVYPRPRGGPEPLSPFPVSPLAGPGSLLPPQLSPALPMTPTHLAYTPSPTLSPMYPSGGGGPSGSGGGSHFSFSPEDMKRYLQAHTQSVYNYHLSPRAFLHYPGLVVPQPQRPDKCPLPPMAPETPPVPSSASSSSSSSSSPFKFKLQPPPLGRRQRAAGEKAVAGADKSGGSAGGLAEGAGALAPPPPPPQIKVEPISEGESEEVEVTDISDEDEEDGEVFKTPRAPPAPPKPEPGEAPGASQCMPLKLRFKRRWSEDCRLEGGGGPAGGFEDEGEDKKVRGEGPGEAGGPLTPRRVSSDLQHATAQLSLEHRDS
Method in brief: (§1)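 Yeast served to express human transcription factors as GST fusions, which were then captured on glutathione beads and labelled with DNA barcodes. Pooled with a tag-only sample, they were incubated with 200 nmole of a 16-mer random double-stranded DNA library for 30 min at room temperature in Tris/NaCl/DTT/glycerol buffer, washed, crosslinked with 0.1% formaldehyde, ligated by proximity, amplified by PCR and sequenced. Dividing each hexamer's read frequency for a factor by its frequency for the tag-only sample gives the binding signal.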

ETV3L = biological target: T2, ETV3L (Homo sapiens, UniProt Q6ZN32 1-361)
T2 sequence: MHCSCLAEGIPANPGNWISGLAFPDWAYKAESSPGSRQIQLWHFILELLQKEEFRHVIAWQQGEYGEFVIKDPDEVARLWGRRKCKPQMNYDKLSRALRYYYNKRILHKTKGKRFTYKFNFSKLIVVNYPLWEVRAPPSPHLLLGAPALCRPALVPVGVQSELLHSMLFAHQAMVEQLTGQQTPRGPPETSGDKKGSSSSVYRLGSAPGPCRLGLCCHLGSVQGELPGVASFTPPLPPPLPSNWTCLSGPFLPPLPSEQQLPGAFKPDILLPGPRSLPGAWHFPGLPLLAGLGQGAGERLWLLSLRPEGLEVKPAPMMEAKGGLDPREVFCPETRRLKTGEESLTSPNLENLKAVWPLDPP
Method in brief: as §1

ETS2 = biological target: T3, ETS2 (Homo sapiens, UniProt P15036 1-469)
T3 sequence: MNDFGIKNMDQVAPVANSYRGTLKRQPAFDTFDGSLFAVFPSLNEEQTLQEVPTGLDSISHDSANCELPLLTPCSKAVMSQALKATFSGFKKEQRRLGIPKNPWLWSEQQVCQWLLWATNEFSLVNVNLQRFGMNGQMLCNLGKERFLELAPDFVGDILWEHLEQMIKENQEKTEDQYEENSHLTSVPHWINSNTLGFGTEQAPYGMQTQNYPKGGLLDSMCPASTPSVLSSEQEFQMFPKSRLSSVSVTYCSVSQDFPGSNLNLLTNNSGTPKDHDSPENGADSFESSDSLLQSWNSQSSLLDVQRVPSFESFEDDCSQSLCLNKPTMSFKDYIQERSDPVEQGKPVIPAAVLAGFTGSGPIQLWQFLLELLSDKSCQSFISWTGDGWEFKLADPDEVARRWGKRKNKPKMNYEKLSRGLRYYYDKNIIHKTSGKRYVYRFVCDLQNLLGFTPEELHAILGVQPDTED
Method in brief: as §1

SPDEF = biological target: T4, SPDEF (Homo sapiens, UniProt O95238 1-335)
T4 sequence: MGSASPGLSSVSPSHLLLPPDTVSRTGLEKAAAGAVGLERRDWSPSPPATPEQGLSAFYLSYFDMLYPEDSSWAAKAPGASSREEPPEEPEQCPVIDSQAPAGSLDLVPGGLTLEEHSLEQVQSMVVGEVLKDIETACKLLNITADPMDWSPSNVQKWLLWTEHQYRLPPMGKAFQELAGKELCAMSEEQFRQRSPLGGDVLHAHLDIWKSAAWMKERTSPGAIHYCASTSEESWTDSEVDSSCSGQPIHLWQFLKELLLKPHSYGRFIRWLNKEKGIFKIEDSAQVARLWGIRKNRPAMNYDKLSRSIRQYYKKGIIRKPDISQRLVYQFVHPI
Method in brief: as §1

ETV7 = biological target: T5, ETV7 (Homo sapiens, UniProt Q9Y603 1-341)
T5 sequence: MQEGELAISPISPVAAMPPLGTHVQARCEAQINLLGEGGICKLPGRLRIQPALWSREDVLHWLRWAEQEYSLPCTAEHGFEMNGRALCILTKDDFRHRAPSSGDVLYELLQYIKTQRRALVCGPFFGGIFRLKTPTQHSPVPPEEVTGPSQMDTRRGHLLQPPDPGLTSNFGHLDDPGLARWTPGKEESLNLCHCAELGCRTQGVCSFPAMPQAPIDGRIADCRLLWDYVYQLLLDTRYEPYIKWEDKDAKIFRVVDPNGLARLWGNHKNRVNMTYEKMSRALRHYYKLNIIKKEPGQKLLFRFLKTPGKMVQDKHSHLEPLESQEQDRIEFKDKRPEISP
Method in brief: as §1

ELF5 = biological target: T6, ELF5 (Homo sapiens, UniProt Q9UKW6-2 1-255)
T6 sequence: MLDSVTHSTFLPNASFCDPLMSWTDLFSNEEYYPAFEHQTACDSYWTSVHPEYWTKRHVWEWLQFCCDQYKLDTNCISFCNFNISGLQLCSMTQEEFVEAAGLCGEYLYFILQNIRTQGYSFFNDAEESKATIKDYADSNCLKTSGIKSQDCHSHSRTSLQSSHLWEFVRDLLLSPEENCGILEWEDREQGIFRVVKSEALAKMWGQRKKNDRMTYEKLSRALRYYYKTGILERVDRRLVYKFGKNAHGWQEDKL
Method in brief: as §1

ETV3 = biological target: T7, ETV3 (Homo sapiens, UniProt P41162-2 1-143)
T7 sequence: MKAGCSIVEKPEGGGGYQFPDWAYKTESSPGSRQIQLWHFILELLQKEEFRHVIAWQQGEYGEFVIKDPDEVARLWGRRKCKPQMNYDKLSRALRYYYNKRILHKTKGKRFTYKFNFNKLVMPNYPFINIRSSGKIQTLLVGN
Method in brief: as §1

ETV6 = ETV6 (Homo sapiens, UniProt P41212 1-452)
ETV6, sequence (P41212 whole entry): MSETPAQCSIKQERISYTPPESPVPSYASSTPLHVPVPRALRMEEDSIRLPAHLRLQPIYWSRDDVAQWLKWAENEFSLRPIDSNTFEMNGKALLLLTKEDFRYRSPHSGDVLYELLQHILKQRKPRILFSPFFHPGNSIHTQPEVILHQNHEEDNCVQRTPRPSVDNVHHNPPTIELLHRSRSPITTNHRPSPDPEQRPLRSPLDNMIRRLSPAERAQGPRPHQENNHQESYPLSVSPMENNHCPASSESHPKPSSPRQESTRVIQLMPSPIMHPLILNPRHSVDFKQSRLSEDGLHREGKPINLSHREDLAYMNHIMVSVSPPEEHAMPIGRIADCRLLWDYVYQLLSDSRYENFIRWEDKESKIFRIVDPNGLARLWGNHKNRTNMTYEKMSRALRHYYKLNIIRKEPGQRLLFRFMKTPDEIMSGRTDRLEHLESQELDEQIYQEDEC
Method in brief: as §1

Sequence	binding signal (ERF)	binding signal (ETV3L)	binding signal (ETS2)	binding signal (SPDEF)	binding signal (ETV7)	binding signal (ELF5)	binding signal (ETV3)	binding signal (ETV6)
GAAATA	1.45 fold enrichment (6-mer frequency, TF over GST control)	1.48 fold enrichment (6-mer frequency, TF over GST control)	1.51 fold enrichment (6-mer frequency, TF over GST control)	1.52 fold enrichment (6-mer frequency, TF over GST control)	1.6 fold enrichment (6-mer frequency, TF over GST control)	1.73 fold enrichment (6-mer frequency, TF over GST control)	1.54 fold enrichment (6-mer frequency, TF over GST control)	1.75 fold enrichment (6-mer frequency, TF over GST control)
AAACAC	1.34 fold enrichment (6-mer frequency, TF over GST control)	1.37 fold enrichment (6-mer frequency, TF over GST control)	1.38 fold enrichment (6-mer frequency, TF over GST control)	1.31 fold enrichment (6-mer frequency, TF over GST control)	1.34 fold enrichment (6-mer frequency, TF over GST control)	1.3 fold enrichment (6-mer frequency, TF over GST control)	1.33 fold enrichment (6-mer frequency, TF over GST control)	1.32 fold enrichment (6-mer frequency, TF over GST control)
TTTATA	1.4 fold enrichment (6-mer frequency, TF over GST control)	1.42 fold enrichment (6-mer frequency, TF over GST control)	1.4 fold enrichment (6-mer frequency, TF over GST control)	1.3 fold enrichment (6-mer frequency, TF over GST control)	1.43 fold enrichment (6-mer frequency, TF over GST control)	1.27 fold enrichment (6-mer frequency, TF over GST control)	1.32 fold enrichment (6-mer frequency, TF over GST control)	1.38 fold enrichment (6-mer frequency, TF over GST control)
ATACGA	1.17 fold enrichment (6-mer frequency, TF over GST control)	1.1 fold enrichment (6-mer frequency, TF over GST control)	1.17 fold enrichment (6-mer frequency, TF over GST control)	1.18 fold enrichment (6-mer frequency, TF over GST control)	1.11 fold enrichment (6-mer frequency, TF over GST control)	1.17 fold enrichment (6-mer frequency, TF over GST control)	1.11 fold enrichment (6-mer frequency, TF over GST control)	1.08 fold enrichment (6-mer frequency, TF over GST control)
CACGCT	1.35 fold enrichment (6-mer frequency, TF over GST control)	1.37 fold enrichment (6-mer frequency, TF over GST control)	1.31 fold enrichment (6-mer frequency, TF over GST control)	1.35 fold enrichment (6-mer frequency, TF over GST control)	1.36 fold enrichment (6-mer frequency, TF over GST control)	1.25 fold enrichment (6-mer frequency, TF over GST control)	1.37 fold enrichment (6-mer frequency, TF over GST control)	1.34 fold enrichment (6-mer frequency, TF over GST control)
CTAGAT	1.24 fold enrichment (6-mer frequency, TF over GST control)	1.34 fold enrichment (6-mer frequency, TF over GST control)	1.2 fold enrichment (6-mer frequency, TF over GST control)	1.26 fold enrichment (6-mer frequency, TF over GST control)	1.2 fold enrichment (6-mer frequency, TF over GST control)	1.11 fold enrichment (6-mer frequency, TF over GST control)	1.19 fold enrichment (6-mer frequency, TF over GST control)	1.05 fold enrichment (6-mer frequency, TF over GST control)
AACACA	1.39 fold enrichment (6-mer frequency, TF over GST control)	1.34 fold enrichment (6-mer frequency, TF over GST control)	1.38 fold enrichment (6-mer frequency, TF over GST control)	1.41 fold enrichment (6-mer frequency, TF over GST control)	1.46 fold enrichment (6-mer frequency, TF over GST control)	1.36 fold enrichment (6-mer frequency, TF over GST control)	1.35 fold enrichment (6-mer frequency, TF over GST control)	1.29 fold enrichment (6-mer frequency, TF over GST control)
